From PubChem BioAssay (NCATS) come the findings set out here.

Results filed as inconclusive are left out. A call without a number means that no potency is given here. Active and inactive are the calls of the source. The call rests on the fitted dose curve; in most records, active means well fitted activation curve with a large enough effect; inconclusive means small, poorly fitted or top-dose-only effect; inactive means flat fitted curve, though single readings scatter.
Potency means the concentration at half of the fitted maximal effect.

Sequence of Nuclear receptor subfamily 1 group I member 3 (Homo sapiens) (Q14994 whole entry, looked up): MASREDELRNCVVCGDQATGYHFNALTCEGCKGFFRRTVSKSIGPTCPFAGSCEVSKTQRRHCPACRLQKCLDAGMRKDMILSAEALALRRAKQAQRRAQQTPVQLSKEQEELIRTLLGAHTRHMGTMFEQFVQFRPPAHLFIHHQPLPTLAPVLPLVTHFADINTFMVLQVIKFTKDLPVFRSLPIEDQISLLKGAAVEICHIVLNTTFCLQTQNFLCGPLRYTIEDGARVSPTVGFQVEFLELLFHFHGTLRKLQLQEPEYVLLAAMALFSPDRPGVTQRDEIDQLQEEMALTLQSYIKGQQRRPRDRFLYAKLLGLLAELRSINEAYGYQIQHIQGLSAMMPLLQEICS

The test has as its target Nuclear receptor subfamily 1 group I member 3 (Homo sapiens) (UniProt Q14994). In words: Primary qHTS for agonist of constitutive androstane receptor (CAR) against the NCATS DSHEA and TCM libraries (AID 1794839).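 On activation: HepG2 cells expressing human CAR with a CYP2B6 reporter plus PK11195 antagonist.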 The note with it: CAR agonist reporter cells, qHTS luminescence, CAR antagonist co-added at 0.75 µM; series mostly up to 40 µM. The source says: National Center for Advancing Translational Sciences (NCATS), Rockville, MD
National Institute of Health (NIH), Bethesda, Maryland
Dietary Supplements and Natural Products have minor oversight of their safety and efficacy. We assembled a collection of Dietary Supplements and Natural Products (DSNP) as well as Traditional Chinese Medicinal (TCM) Plant extracts, which were screened against an in vitro panel of assays, including a liver cytochrome p450 enzyme panel, CAR/PXR signaling pathways, and P-gp transporter assays, to assess their activity. This pipeline facilitated the interrogation of Natural Product-Drug Interaction (NaPDI) through prominent metabolizing pathways. In addition, we compared the activity profiles of the DSNP/TCM substances with those of an approved drug collection. Many of the approved drugs have well-annotated mechanisms of action (MOA) while the MOAs for most of the DSNP and TCM samples remain unknown. Based on the premise that compounds with similar activity profiles tend to share similar targets or MOA, we clustered the library activity profiles to identify overlap with the NCATS Pharmaceutical Collection to predict the MOAs of the DSNP/TCM substances. Overall, we highlight four significant bioactivity profiles (measured by p-values) as examples of this prediction.
To this end, we profiled both collections for potential CAR and/or PXR activity, employing a previously published 1536-well qHTS assay.
PROTOCOL TABLE (as described by Inglese J, Shamu CE and Guy RK. 2007)
SEQUENCE No. (e.g., 1, 2, 3, etc.); […] (e.g., Cells, Incubation, Reagent, etc.); VALUE; DESCRIPTION.
1; Cells; 4 uL; 1536-well white Greiner assay plate.
2; Incubation; 5 hours; 37C, 95% humidity, 5% CO2.
3; Compounds; 23 nL; Kalypsis pin tool (Wako USA) equipped with 1536-well pin head to transfer to the assay plates.
4; Reagent; 1 uL; 0.75 uM PK11195 (final concentration).
5; Incubation; 24 hours; 37C, 5% CO2.
6; Detection Reagent 1; 1 uL; CellTiter-Fluor (Promega).
7; Incubation; 1 hour; 37C, 5% CO2.
8; Detector 1; Fluorescence intensity; ViewLux plate reader (excitation 405 nm, emission 540 nm).
9; Detection Reagent 2; 4 uL; ONE-Glo Luciferase reagent (Promega).
10; Incubation; 30 min; room temperature.
11; Detector 2; Luminescence intensity; ViewLux.
NOTES (numbers refer to Sequence numbers above)
1. 4 µL of HepG2-CYP2B6-hCAR cells at 6.25 x 10^5 cells/mL (2,500 cells/well) were dispensed using a Multidrop Combi dispenser in tissue culture-treated 1536-well white assay plates (Greiner Bio-One) in the same culture media, without geneticin and blasticidin included.
2. Plates were incubated for 5 hours at 37 degrees C, 95% humidity, and 5% CO2 to allow for cell attachment.
3. Compounds (final concentrations of most substances ranged from 15.6 nM to 31.9 µM), positive control (for agonist mode: 6-(4-Chlorophenyl)imidazo[2,1-b][1,3]thiazole-5-carbaldehyde O-(3,4-dichlorobenzyl)oxime (CITCO) with a final concentration range 2.8 nM to 92 µM were transferred (23 nL) via pintool (Wako Automation).
4. After compound transfer, plates were dispensed with 1 µL of the known hCAR antagonist PK11195 (final concentration of 0.75 µM) in the agonist mode using a BioRAPTR FRDTM.
6. 1 µL of CellTiter-Fluortrade mark (Promega, Madison, Wisconsin) was added using a BioRAPTR FRDTM.
8. Fluorescence intensity (Ex/Em = 405 nm/540 nm) is obtained using the ViewLux plate reader to determine cell viability.
9. 4 µL of ONE-Glotrade mark Luciferase reagent (Promega) was added to each well using the BioRAPTR FRDTM,
10. Luminescence intensity is read using the ViewLux detector.
Inglese J, Shamu CE and Guy RK, Reporting data from high throughput screening of small molecule libraries, Nature Chemical Biology, 2007, 3(8): 438-441. doi.org/10.1038/nchembio0807-438.
As to `C=C1C[C@@]23CC[C@H]4[C@@](C)(CCC[C@@]4(C)C(=O)O[C@@H]4O[C@H](CO)[C@@H](O)[C@H](O)[C@H]4O)[C@@H]2CC[C@]1(O[C@@H]1O[C@H](CO)[C@@H](O)[C@H](O[C@@H]2O[C@H](CO)[C@@H](O)[C@H](O)[C@H]2O)[C@H]1O[C@@H]1O[C@@H](C)[C@H](O)[C@@H](O)[C@H]1O)C3`, the Potency entry is “inactive”.

As to `C=C(C)C(CC=C(C)C)CC12CC(CC=C(C)C)C(C)(C)C(CC=C(C)C)(C(=O)/C(=C(\O)c3ccc(O)c(O)c3)C1=O)C2=O` (stereo not given), the Potency result was “inactive”.

In the case of `C[C@@H]1OC(O[C@H]2[C@H](O)[C@@H](O)[C@H](OC[C@H]3O[C@@H](OC(=O)[C@]45CCC(C)(C)C[C@@H]4C4=CCC6[C@@]7(C)CC[C@H](OC8OC[C@H](O)[C@H](O)[C@H]8OC8O[C@@H](C)[C@H](O)[C@@H](O)[C@H]8O)[C@@](C)(CO)C7CC[C@@]6(C)[C@]4(C)CC5)[C@H](O)[C@@H](O)[C@@H]3O)O[C@@H]2CO)[C@H](O)[C@H](O)[C@H]1O` (stereo not given in full), the Potency entry was “inactive”.

As for `C=C1CC/C=C(/C)CC[C@@H]2[C@@H]1CC2(C)C`, the Potency is 7.08 µM (active).

Regarding `O=C(/C=C/c1ccc(O)c(O)c1)OC1[C@H](O)CC(O)(C(=O)O)C[C@@H]1O` (stereo not given in full), the Potency entry was “inactive”.

Regarding `CCCCCC/C=C\CCCCCCCC(=O)O`, the Potency entry was “inactive”.

`CC1=CCC(O)(C(C)C)CC1` (stereo not given): the Potency result was “inactive”.

Regarding `CCCCCCCCCCCCCCCCCCCCCC(=O)O`, the Potency result is “inactive”.

As to `CC(C)(O)[C@@H]1CC[C@](C)([C@@H]2[C@H](O)C[C@]3(C)C4C[C@@H](O[C@H]5O[C@@H](CO)[C@H](O)[C@@H](O)[C@@H]5O)C5C(C)(C)[C@H](O[C@H]6OC[C@H](O)[C@@H](O)[C@@H]6O)CC[C@]56CC46CC[C@@]23C)O1` (stereo not given in full), the Potency entry is “inactive”.

Consider `CCCCCCCCCCCCCC(=O)OCC(O)CO` (stereo not given), for which the Potency entry is “inactive”.

Regarding `C=C/C(C)=C/C/C=C(\C)CCC=C(C)C`, the Potency entry is “inactive”.

Take `CC1(C)CC[C@]2(C(=O)O)CC[C@]3(C)C(=CCC4[C@@]5(C)CC[C@H](O)[C@@](C)(CO)C5CC[C@]43C)[C@H]2C1` (stereo not given in full): the Potency result was “inactive”.

Turning to `O=C(/C=C/c1ccc(O)c(O)c1)O[C@@H]1CC(C(=O)O)=C[C@@H](O)[C@H]1O`, the Potency result is “inactive”.

Regarding `CC1=CCC(=C(C)C)CC1`, the Potency entry is “inactive”.

With `O=C(/C=C/c1ccc(O)c(O)c1)O[C@H]1[C@H](O)C[C@](O)(C(=O)O)C[C@H]1OC(=O)/C=C/c1ccc(O)c(O)c1`, the Potency result is “inactive”.

`O=C(O)CC(O)(C(=O)O)C(O)C(=O)O` (stereo not given): the Potency entry is “inactive”.

`C=CC(C)(CCC=C(C)C)OC(C)=O` (stereo not given): the Potency result was “inactive”.

Regarding `O=c1cc(-c2ccc(O)c(O)c2)oc2cc(O[C@@H]3O[C@@H](CO)[C@@H](O)[C@@H](O)[C@H]3O)cc(O)c12`, the Potency was 28.2 µM (active).

Take `C=C(C)C1CC=C(C)C(O)C1` (stereo not given): the Potency entry is “inactive”.

As to `CCCCCCCCCC=O`, the Potency entry was “inactive”.

Consider `COc1cc(/C=C/c2ccccc2)oc(=O)c1`, for which the Potency is 12.6 µM (active).

In the case of `CC(C)[C@H](C)CC[C@@H](C)[C@H]1CC[C@H]2[C@@H]3CC=C4C[C@@H](O)CC[C@]4(C)[C@H]3CC[C@]12C`, the Potency entry was “inactive”.

For the compound `O=C(/C=C/c1ccc(O)c2c1[C@H](C(=O)O)[C@@H](c1ccc(O)c(O)c1)O2)O[C@H](Cc1ccc(O)c(O)c1)C(=O)O`, the Potency entry is “inactive”.

With `CC1=CC[C@H](C(C)C)C=C1`, the Potency entry is “inactive”.

On to `CC(C)=CCC[C@](C)(O[C@@H]1O[C@H](CO)[C@@H](O)[C@H](O)[C@H]1O)[C@H]1CC[C@]2(C)[C@@H]1[C@H](O)C[C@@H]1[C@@]3(C)CC[C@H](O)C(C)(C)[C@@H]3[C@@H](O[C@@H]3O[C@H](CO)[C@@H](O)[C@H](O)[C@H]3O[C@@H]3O[C@@H](C)[C@H](O)[C@@H](O)[C@H]3O)C[C@]12C`, for which the Potency entry was “inactive”.

For `C=C1C[C@@]23CC[C@H]4[C@@](C)(CCC[C@@]4(C)C(=O)O[C@@H]4O[C@H](CO)[C@@H](O)[C@H](O)[C@H]4O[C@@H]4O[C@H](CO)[C@@H](O)[C@H](O)[C@H]4O)[C@@H]2CC[C@]1(O[C@@H]1O[C@H](CO)[C@@H](O)[C@H](O)[C@H]1O[C@@H]1O[C@H](CO)[C@@H](O)[C@H](O)[C@H]1O)C3`, the Potency entry is “inactive”.

`C=C1C[C@@]23CC[C@H]4[C@](C)(CCC[C@]4(C)C(=O)O[C@@H]4O[C@H](CO)[C@@H](O)[C@H](O)[C@H]4O)[C@@H]2CC[C@]1(O[C@H]1O[C@@H](CO)[C@H](O)[C@@H](O)[C@@H]1O)C3`: the Potency result was “inactive”.

Take `CC(C)=CCC[C@](C)(O[C@@H]1O[C@H](CO)[C@@H](O)[C@H](O)[C@H]1O)[C@H]1CC[C@]2(C)[C@@H]1[C@H](O)C[C@@H]1[C@@]3(C)CC[C@H](O[C@@H]4O[C@H](CO)[C@@H](O)[C@H](O)[C@H]4O[C@@H]4O[C@H](CO)[C@@H](O)[C@H](O)[C@H]4O)C(C)(C)[C@@H]3CC[C@]12C`: the Potency result was “inactive”.

Turning to `COc1ccc(/C=C/c2cc(OC)cc(=O)o2)cc1`, the Potency is 14.1 µM (active).

On to `O=Cc1ccccc1O`, for which the Potency result is “inactive”.

For the compound `O=C(OC[C@H]1O[C@@H](OC(=O)c2cc(O)c(O)c(O)c2)[C@H](OC(=O)c2cc(O)c(O)c(O)c2)[C@@H](OC(=O)c2cc(O)c(O)c(O)c2)[C@@H]1O)c1cc(O)c(O)c(O)c1`, the Potency result was “inactive”.

With `CC/C=C\C/C=C\C/C=C\C/C=C\CCCCC(=O)O`, the activation is -23.1% [at 5 µM] (inactive).

Regarding `CCCCCCCC/C=C\CCCCCCCCCCCC(=O)O`, the Potency entry was “inactive”.

On to `CCCCCCCC/C=C\CCCCCCCCCCCCCC(=O)O`, for which the Potency result is “inactive”.

On to `CC(C)=CCC[C@](C)(OC1OC(COC2OCC(O)C(O)C2O)C(O)C(O)C1O)[C@H]1CC[C@]2(C)[C@@H]1[C@H](O)C[C@@H]1[C@@]3(C)CC[C@H](OC4OC(CO)C(O)C(O)C4OC4OC(CO)C(O)C(O)C4O)C(C)(C)[C@@H]3CC[C@]12C` (stereo not given in full), for which the Potency result was “inactive”.

Consider `CC(=O)OC1CC2CCC1(C)C2(C)C` (stereo not given), for which the Potency entry was “inactive”.

On to `Cc1ccc(C(C)C)cc1`, for which the Potency entry is “inactive”.

Regarding `COc1ccc(-c2coc3cc(O[C@@H]4O[C@H](CO)[C@@H](O)[C@H](O)[C@H]4O)ccc3c2=O)cc1`, the Potency is 11.2 µM (active).

On to `CC(C)c1ccc(C=O)cc1`, for which the Potency entry was “inactive”.

Turning to `CCCCCCCCCCCCCCCCCCCCCCCCCCCCCCO`, the activation was -23.2% [at 5 µM] (inactive).
